Results reported in publication PMC7862700, “An all-to-all approach to the identification of sequence-specific readers for epigenetic DNA modifications on cytosine”.

Experiments:
Assay in all cases: DAPPL (digital affinity profiling via proximity ligation, sequencing); 10 mM Tris-HCl pH 7.5, 50 mM NaCl, 1 mM DTT, 4% glycerol, room temperature, 30 min; GST-TFs on glutathione beads, 16-mer random dsDNA library, 0.1% formaldehyde crosslink after washing; high values mean tight binding
FEV = biological target: T1, FEV (Homo sapiens, UniProt Q99581 1-238); conditions: protein: recombinant; tags: N-terminal GST; dsDNA, one strand shown
T1 sequence: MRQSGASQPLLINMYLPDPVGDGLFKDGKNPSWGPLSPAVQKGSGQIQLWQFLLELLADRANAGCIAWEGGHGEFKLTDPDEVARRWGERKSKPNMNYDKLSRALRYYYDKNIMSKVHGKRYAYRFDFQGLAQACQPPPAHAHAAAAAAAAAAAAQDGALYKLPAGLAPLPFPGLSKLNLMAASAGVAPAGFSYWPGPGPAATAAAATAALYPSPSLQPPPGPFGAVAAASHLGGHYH
Method in brief: (§1)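 Human transcription factors were made in yeast as GST fusions, captured on glutathione beads and barcoded with DNA. With a tag-only sample included, the pool was incubated with 200 nmole of a random double-stranded 16-mer DNA library in Tris/NaCl/DTT/glycerol buffer at room temperature for 30 min, then crosslinked with 0.1% formaldehyde after washing, ligated by proximity, amplified and sequenced. For binding signal, each hexamer's read frequency for a factor is divided by its frequency for the tag-only sample.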

ETV5 = ETV5 (Homo sapiens, UniProt P41161 1-510); conditions: protein: recombinant; tags: N-terminal GST; dsDNA, one strand shown
ETV5, sequence (P41161 whole entry): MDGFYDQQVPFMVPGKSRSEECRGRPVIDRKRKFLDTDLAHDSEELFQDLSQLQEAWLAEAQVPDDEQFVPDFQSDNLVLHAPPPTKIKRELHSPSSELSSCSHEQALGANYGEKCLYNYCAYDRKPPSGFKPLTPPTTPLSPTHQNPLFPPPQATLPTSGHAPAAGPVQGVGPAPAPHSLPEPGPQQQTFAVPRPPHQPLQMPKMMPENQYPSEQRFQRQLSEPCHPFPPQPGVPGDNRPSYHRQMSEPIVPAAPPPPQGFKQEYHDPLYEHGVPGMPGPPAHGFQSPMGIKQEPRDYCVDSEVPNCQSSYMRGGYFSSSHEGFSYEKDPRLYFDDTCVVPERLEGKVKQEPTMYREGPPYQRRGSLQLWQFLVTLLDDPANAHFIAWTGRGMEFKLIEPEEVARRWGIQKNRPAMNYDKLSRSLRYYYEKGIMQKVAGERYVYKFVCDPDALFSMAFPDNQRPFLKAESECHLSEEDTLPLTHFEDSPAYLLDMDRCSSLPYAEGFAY
Method in brief: as §1

HSF1 = HSF1 (Homo sapiens, UniProt Q00613 1-529); conditions: protein: recombinant; tags: N-terminal GST; chain copies: 3; dsDNA, one strand shown
HSF1, sequence (Q00613 whole entry): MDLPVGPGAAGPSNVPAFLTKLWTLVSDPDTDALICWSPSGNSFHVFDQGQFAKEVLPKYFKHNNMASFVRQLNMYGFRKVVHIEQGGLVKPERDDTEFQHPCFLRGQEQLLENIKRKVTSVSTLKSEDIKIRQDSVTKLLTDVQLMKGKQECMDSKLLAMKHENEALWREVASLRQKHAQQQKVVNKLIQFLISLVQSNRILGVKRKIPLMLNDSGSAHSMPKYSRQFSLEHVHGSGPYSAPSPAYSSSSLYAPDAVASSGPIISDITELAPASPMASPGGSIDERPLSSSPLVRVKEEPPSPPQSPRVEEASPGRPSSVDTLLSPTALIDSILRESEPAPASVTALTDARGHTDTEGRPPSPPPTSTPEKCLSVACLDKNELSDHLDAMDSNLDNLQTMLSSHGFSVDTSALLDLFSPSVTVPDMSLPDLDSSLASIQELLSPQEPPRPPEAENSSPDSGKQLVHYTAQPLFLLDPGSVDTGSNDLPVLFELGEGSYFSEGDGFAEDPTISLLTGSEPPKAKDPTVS
Method in brief: as §1

SPIC = biological target: T2, SPIC (Homo sapiens, UniProt Q8N5J4 1-248); conditions: protein: recombinant; tags: N-terminal GST; dsDNA, one strand shown
T2 sequence: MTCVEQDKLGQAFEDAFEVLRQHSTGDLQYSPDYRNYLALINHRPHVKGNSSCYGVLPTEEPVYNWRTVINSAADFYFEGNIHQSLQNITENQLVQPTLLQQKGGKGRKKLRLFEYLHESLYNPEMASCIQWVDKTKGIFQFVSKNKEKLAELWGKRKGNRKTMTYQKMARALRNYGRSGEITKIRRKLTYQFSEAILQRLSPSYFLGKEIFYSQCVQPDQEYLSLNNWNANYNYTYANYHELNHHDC
Method in brief: as §1

ELF4 = ELF4 (Homo sapiens, UniProt Q99607 1-663); conditions: protein: recombinant; tags: N-terminal GST; dsDNA, one strand shown
ELF4, sequence (Q99607 whole entry): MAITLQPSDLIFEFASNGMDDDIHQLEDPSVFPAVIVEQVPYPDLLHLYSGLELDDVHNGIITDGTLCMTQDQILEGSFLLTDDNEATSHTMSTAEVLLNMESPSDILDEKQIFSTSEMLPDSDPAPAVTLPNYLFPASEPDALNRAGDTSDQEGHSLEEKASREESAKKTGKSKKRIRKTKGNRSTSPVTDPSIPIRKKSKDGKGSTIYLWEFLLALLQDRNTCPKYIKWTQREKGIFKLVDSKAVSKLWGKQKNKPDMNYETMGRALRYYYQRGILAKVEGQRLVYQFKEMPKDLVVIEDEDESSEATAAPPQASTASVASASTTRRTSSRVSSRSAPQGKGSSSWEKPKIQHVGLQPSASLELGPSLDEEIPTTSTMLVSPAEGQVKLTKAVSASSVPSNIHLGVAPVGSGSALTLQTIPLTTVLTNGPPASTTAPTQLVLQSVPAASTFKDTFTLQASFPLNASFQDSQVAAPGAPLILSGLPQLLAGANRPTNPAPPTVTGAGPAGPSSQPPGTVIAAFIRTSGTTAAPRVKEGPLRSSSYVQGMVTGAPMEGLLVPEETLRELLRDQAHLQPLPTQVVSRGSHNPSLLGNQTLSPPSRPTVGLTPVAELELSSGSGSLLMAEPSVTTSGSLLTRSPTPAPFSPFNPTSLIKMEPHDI
Method in brief: as §1

ELK4 = biological target: T3, ELK4 (Homo sapiens, UniProt P28324-2 1-405); conditions: protein: recombinant; tags: N-terminal GST; dsDNA, one strand shown
T3 sequence: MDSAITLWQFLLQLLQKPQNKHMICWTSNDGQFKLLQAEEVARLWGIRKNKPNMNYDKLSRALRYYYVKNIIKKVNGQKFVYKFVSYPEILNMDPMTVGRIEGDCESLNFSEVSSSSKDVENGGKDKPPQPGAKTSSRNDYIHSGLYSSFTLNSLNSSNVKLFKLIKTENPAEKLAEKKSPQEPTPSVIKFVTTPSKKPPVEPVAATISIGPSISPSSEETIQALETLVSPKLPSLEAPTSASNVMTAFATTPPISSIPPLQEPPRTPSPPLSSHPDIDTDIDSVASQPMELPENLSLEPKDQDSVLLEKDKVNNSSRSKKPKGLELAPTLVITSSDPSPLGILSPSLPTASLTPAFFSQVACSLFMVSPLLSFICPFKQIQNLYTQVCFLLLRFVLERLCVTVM
Method in brief: as §1

ETV2 = biological target: T4, ETV2 (Homo sapiens, UniProt O00321 1-342); conditions: protein: recombinant; tags: N-terminal GST; dsDNA, one strand shown
T4 sequence: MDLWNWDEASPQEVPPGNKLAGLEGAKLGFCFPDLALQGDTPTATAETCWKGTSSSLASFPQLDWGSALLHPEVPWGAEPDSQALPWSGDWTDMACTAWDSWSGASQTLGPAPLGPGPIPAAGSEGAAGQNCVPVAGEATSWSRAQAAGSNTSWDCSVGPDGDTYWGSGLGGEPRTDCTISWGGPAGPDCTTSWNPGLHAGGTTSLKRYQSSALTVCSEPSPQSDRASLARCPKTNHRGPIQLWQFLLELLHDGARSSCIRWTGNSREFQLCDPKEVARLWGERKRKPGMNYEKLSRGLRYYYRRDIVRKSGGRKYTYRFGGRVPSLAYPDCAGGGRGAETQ
Method in brief: as §1

ELF3 = biological target: T5, ELF3 (Homo sapiens, UniProt P78545 1-371); conditions: protein: recombinant; tags: N-terminal GST; dsDNA, one strand shown
T5 sequence: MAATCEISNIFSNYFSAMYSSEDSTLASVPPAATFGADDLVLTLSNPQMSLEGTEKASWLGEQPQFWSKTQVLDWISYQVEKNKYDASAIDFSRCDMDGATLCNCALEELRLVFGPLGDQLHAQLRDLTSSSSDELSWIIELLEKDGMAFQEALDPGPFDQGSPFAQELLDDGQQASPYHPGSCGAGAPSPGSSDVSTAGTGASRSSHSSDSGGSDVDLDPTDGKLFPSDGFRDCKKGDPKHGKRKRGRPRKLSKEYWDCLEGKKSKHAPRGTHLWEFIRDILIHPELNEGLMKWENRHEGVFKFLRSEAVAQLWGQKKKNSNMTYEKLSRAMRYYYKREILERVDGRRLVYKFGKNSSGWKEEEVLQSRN
Method in brief: as §1

CRX = CRX (Homo sapiens, UniProt O43186 1-299); conditions: protein: recombinant; tags: N-terminal GST; dsDNA, one strand shown
CRX, sequence (O43186 whole entry): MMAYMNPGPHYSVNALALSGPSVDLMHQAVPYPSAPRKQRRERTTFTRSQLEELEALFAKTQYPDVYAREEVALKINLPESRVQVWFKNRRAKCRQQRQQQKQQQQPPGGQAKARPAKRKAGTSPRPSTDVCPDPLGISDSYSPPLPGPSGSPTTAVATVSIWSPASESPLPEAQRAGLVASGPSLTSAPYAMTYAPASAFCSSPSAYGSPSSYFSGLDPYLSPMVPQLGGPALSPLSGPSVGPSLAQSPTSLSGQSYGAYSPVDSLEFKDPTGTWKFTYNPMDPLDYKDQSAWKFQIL
Method in brief: as §1

ETV1 = ETV1 (Homo sapiens, UniProt P50549 1-477); conditions: protein: recombinant; tags: N-terminal GST; dsDNA, one strand shown
ETV1, sequence (P50549 whole entry): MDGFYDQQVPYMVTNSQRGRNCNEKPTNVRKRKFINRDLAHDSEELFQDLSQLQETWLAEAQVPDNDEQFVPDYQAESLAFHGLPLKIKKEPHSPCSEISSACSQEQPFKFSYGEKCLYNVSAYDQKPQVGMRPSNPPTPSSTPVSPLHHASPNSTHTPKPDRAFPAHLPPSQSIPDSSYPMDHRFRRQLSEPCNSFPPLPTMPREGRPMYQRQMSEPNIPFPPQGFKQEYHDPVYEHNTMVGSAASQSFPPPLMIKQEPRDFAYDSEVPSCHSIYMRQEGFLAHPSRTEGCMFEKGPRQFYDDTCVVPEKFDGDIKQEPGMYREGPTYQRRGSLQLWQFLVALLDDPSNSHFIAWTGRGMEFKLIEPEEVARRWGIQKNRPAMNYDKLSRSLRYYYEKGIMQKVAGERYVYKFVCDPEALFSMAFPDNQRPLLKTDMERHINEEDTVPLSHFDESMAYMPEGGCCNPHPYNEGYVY
Method in brief: as §1

ERF = biological target: T6, ERF (Homo sapiens, UniProt P50548 1-548); conditions: protein: recombinant; tags: N-terminal GST; dsDNA, one strand shown
T6 sequence: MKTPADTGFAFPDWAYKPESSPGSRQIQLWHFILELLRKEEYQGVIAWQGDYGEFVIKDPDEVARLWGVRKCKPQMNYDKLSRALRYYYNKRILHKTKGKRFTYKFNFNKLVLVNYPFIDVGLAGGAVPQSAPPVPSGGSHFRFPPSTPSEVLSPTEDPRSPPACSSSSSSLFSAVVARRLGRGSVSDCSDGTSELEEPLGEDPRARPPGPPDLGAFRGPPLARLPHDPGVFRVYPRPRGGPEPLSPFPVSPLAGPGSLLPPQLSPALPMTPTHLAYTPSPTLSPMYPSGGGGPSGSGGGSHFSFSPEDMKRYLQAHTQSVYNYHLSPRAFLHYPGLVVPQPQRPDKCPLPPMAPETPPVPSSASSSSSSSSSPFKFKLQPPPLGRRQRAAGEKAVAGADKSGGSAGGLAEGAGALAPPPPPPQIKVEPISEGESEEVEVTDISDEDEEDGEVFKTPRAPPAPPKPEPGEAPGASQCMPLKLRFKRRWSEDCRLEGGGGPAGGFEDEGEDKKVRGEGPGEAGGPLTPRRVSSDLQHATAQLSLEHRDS
Method in brief: as §1

ETV3L = biological target: T7, ETV3L (Homo sapiens, UniProt Q6ZN32 1-361); conditions: protein: recombinant; tags: N-terminal GST; dsDNA, one strand shown
T7 sequence: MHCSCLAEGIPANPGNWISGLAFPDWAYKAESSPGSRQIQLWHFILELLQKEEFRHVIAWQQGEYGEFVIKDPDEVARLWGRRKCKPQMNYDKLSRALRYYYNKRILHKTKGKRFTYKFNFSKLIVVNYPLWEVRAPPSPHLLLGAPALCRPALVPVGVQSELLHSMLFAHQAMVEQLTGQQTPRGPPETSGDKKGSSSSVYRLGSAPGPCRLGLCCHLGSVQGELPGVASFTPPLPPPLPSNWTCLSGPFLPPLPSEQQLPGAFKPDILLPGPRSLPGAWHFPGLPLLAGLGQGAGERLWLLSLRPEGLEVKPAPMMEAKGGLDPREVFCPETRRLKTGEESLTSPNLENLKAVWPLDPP
Method in brief: as §1

ETS2 = biological target: T8, ETS2 (Homo sapiens, UniProt P15036 1-469); conditions: protein: recombinant; tags: N-terminal GST; dsDNA, one strand shown
T8 sequence: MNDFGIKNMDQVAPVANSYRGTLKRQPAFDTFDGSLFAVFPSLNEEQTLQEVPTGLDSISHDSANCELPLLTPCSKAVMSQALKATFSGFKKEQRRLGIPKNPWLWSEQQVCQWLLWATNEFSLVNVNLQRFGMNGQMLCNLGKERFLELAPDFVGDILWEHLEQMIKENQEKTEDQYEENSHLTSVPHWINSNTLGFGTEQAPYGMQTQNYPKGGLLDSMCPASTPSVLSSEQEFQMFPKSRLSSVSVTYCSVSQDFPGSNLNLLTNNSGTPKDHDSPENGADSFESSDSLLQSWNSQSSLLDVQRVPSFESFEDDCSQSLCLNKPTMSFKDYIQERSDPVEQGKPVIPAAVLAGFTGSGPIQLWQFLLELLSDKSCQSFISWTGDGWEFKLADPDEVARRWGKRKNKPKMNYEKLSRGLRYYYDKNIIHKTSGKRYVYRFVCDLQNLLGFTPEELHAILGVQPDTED
Method in brief: as §1

SPDEF = biological target: T9, SPDEF (Homo sapiens, UniProt O95238 1-335); conditions: protein: recombinant; tags: N-terminal GST; dsDNA, one strand shown
T9 sequence: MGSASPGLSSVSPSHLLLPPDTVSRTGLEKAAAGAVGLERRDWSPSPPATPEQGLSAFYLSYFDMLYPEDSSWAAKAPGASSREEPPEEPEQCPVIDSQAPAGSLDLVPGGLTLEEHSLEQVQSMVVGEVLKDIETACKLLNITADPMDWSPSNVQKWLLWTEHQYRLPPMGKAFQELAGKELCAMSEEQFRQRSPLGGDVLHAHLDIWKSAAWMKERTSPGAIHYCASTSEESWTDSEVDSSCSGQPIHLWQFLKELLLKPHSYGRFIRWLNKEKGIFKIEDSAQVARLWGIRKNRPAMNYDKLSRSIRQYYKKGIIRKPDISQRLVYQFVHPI
Method in brief: as §1

ETV7 = biological target: T10, ETV7 (Homo sapiens, UniProt Q9Y603 1-341); conditions: protein: recombinant; tags: N-terminal GST; dsDNA, one strand shown
T10 sequence: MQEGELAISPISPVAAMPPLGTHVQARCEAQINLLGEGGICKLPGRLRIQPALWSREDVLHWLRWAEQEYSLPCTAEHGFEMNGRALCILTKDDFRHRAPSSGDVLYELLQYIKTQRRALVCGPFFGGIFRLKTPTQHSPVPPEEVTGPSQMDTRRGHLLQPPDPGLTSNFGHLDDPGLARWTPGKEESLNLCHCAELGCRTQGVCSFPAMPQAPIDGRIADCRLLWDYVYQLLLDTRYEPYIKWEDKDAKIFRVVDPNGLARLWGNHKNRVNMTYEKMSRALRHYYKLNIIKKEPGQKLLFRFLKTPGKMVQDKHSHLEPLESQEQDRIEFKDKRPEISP
Method in brief: as §1

ELF5 = biological target: T11, ELF5 (Homo sapiens, UniProt Q9UKW6-2 1-255); conditions: protein: recombinant; tags: N-terminal GST; dsDNA, one strand shown
T11 sequence: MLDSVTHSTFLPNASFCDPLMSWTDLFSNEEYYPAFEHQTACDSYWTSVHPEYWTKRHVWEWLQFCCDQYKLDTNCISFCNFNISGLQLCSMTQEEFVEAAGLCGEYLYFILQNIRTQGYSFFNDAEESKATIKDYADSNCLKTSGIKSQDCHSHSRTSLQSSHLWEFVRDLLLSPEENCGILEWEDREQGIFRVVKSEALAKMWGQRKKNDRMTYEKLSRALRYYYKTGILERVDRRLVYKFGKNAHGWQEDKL
Method in brief: as §1

ETV3 = biological target: T12, ETV3 (Homo sapiens, UniProt P41162-2 1-143); conditions: protein: recombinant; tags: N-terminal GST; dsDNA, one strand shown
T12 sequence: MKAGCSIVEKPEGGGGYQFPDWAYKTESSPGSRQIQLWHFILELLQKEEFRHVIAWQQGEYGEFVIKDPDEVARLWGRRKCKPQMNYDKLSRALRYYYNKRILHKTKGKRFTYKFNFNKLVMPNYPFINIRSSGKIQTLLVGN
Method in brief: as §1

ETV6 = ETV6 (Homo sapiens, UniProt P41212 1-452); conditions: protein: recombinant; tags: N-terminal GST; dsDNA, one strand shown
ETV6, sequence (P41212 whole entry): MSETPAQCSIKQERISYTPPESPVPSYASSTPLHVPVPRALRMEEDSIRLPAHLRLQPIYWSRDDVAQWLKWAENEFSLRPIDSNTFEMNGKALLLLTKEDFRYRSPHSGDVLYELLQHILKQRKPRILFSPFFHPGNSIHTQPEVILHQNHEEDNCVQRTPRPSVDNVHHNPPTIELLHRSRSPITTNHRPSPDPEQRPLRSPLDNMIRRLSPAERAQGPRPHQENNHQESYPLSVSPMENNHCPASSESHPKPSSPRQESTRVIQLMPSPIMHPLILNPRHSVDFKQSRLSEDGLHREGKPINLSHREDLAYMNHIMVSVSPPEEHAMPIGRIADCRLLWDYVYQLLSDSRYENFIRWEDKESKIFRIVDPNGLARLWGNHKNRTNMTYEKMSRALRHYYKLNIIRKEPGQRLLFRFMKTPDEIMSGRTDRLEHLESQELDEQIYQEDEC
Method in brief: as §1

## ATTATA
FEV
  binding signal: 1.32 fold enrichment (6-mer frequency, TF over GST control)
ETV5
  binding signal: 1.29 fold enrichment (6-mer frequency, TF over GST control)
HSF1
  binding signal: 2.05 fold enrichment (6-mer frequency, TF over GST control)
SPIC
  binding signal: 1.36 fold enrichment (6-mer frequency, TF over GST control)
ELF4
  binding signal: 1.24 fold enrichment (6-mer frequency, TF over GST control)
ELK4
  binding signal: 1.29 fold enrichment (6-mer frequency, TF over GST control)
ETV2
  binding signal: 1.42 fold enrichment (6-mer frequency, TF over GST control)
ELF3
  binding signal: 1.39 fold enrichment (6-mer frequency, TF over GST control)
CRX
  binding signal: 3.2 fold enrichment (6-mer frequency, TF over GST control)
ETV1
  binding signal: 1.3 fold enrichment (6-mer frequency, TF over GST control)
ERF
  binding signal: 1.3 fold enrichment (6-mer frequency, TF over GST control)
ETV3L
  binding signal: 1.33 fold enrichment (6-mer frequency, TF over GST control)
ETS2
  binding signal: 1.37 fold enrichment (6-mer frequency, TF over GST control)
SPDEF
  binding signal: 1.23 fold enrichment (6-mer frequency, TF over GST control)
ETV7
  binding signal: 1.37 fold enrichment (6-mer frequency, TF over GST control)
ELF5
  binding signal: 1.24 fold enrichment (6-mer frequency, TF over GST control)
ETV3
  binding signal: 1.28 fold enrichment (6-mer frequency, TF over GST control)
ETV6
  binding signal: 1.3 fold enrichment (6-mer frequency, TF over GST control)
